Results: the supplement of paper PMC3545927
Some of the results follow. The hit rate among all sequences tested is not known here.

Target: furin, P09958
Experiment: furin cleavage Z-score vs untreated control; higher = more cleavage, active = 3.5 or more, inactive = 1 or less, 8 variable residues between constant flanks
Procedure, shortened: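 Furin cleavage was scored on 8-mer peptides joined to a cDNA oligonucleotide and bound to magnetic beads at the N-terminus. Digestion with purified furin (1:10 enzyme:substrate, 0.01 ml, 50 mM HEPES pH 7.5, CaCl2, NaCl) lasted 7.5, 15 or 30 min. Freed DNA was tagged with adapters by PCR, sequenced and counted; the cleavage Z-score is the lowess-adjusted log count versus furin-free reactions, scaled by median absolute deviation.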

Chain of furin, P09958 (P09958 whole entry): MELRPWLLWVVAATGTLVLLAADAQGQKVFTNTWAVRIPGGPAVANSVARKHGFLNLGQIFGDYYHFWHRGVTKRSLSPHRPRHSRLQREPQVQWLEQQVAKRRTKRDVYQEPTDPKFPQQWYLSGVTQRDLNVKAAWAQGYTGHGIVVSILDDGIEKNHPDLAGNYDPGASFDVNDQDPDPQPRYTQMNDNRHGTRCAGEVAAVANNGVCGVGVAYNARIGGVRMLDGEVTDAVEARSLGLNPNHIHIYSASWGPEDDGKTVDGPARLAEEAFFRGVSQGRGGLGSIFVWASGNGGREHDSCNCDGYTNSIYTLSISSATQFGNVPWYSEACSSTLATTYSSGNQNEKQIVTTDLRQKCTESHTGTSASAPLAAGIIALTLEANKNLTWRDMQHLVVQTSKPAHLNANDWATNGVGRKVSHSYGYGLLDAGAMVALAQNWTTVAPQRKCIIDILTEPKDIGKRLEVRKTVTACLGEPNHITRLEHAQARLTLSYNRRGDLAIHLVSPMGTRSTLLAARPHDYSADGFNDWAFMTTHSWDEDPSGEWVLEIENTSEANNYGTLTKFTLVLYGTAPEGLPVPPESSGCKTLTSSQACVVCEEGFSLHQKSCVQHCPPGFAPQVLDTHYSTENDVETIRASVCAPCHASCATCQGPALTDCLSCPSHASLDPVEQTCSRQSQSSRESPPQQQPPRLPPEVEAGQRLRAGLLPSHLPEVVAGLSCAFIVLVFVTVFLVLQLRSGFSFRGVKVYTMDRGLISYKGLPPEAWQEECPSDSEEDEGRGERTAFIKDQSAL

B1: HC324 (peptide)
chain: CASPTTALVMAGNASASA
- furin cleavage Z-score (7.5 min): 0.089 (inactive)
- furin cleavage Z-score (15 min): -0.626 (inactive)
- furin cleavage Z-score (30 min): -1.02 (inactive)

B2: FS-2764 (peptide)
chain: CARQRRLVLVAGNASASA
- furin cleavage Z-score (7.5 min): -0.772 (inactive)
- furin cleavage Z-score (15 min): -0.609 (inactive)
- furin cleavage Z-score (30 min): 1.17

B3: FS-1770 (peptide)
chain: CARQRRARFVAGNASASA
- furin cleavage Z-score (7.5 min): 6.58 (active)
- furin cleavage Z-score (15 min): 8.49 (active)
- furin cleavage Z-score (30 min): 7.14 (active)

B4: FS-2509 (peptide)
chain: CARQRRAITVAGNASASA
- furin cleavage Z-score (7.5 min): 4.39 (active)
- furin cleavage Z-score (15 min): 7.17 (active)
- furin cleavage Z-score (30 min): 7.22 (active)

B5: FS-2508 (peptide)
chain: CARQRRAFQVAGNASASA
- furin cleavage Z-score (7.5 min): 1.92
- furin cleavage Z-score (15 min): 4.22 (active)
- furin cleavage Z-score (30 min): 6.29 (active)

B6: FS-3198 (peptide)
chain: CARNRRIITVAGNASASA
- furin cleavage Z-score (7.5 min): 0.0348 (inactive)
- furin cleavage Z-score (15 min): -1.25 (inactive)
- furin cleavage Z-score (30 min): 0.314 (inactive)

B7: FS-2551 (peptide)
chain: CARERRYSTVAGNASASA
- furin cleavage Z-score (7.5 min): -0.101 (inactive)
- furin cleavage Z-score (15 min): 1.01
- furin cleavage Z-score (30 min): 0.281 (inactive)

B8: FS-2064 (peptide)
chain: CARQPRVDFVAGNASASA
- furin cleavage Z-score (7.5 min): -1.17 (inactive)
- furin cleavage Z-score (15 min): -0.264 (inactive)
- furin cleavage Z-score (30 min): -0.469 (inactive)

B9: HC88 (peptide)
chain: CAVVCMSMSYAGNASASA
- furin cleavage Z-score (7.5 min): -1.17 (inactive)
- furin cleavage Z-score (15 min): -0.925 (inactive)
- furin cleavage Z-score (30 min): 0.213 (inactive)

B10: HC961 (peptide)
chain: CAPPSWDQMWAGNASASA
- furin cleavage Z-score (7.5 min): 1.06
- furin cleavage Z-score (15 min): -0.132 (inactive)
- furin cleavage Z-score (30 min): 1

B11: HC1180 (peptide)
chain: CAVKNGTMRIAGNASASA
- furin cleavage Z-score (7.5 min): 2.3
- furin cleavage Z-score (15 min): 1.25
- furin cleavage Z-score (30 min): 0.508 (inactive)

B12: FS-411 (peptide)
chain: CADTERKRRHAGNASASA
- furin cleavage Z-score (7.5 min): 8.87 (active)
- furin cleavage Z-score (15 min): 11 (active)
- furin cleavage Z-score (30 min): 9.59 (active)

B13: FS-1508 (peptide)
chain: CAAEARKNRPAGNASASA
- furin cleavage Z-score (7.5 min): -0.91 (inactive)
- furin cleavage Z-score (15 min): 0.425 (inactive)
- furin cleavage Z-score (30 min): -1.59 (inactive)

B14: FS-854 (peptide)
chain: CARFRRKRRHAGNASASA
- furin cleavage Z-score (7.5 min): 9.74 (active)
- furin cleavage Z-score (15 min): 9.95 (active)
- furin cleavage Z-score (30 min): 7.32 (active)

B15: HC725 (peptide)
chain: CADLYLVTRHAGNASASA
- furin cleavage Z-score (7.5 min): -0.523 (inactive)
- furin cleavage Z-score (15 min): -1.17 (inactive)
- furin cleavage Z-score (30 min): -0.885 (inactive)

B16: FS-170 (peptide)
chain: CAHELRHRRHAGNASASA
- furin cleavage Z-score (7.5 min): 11 (active)
- furin cleavage Z-score (15 min): 10.9 (active)
- furin cleavage Z-score (30 min): 11 (active)

B17: HC1053 (peptide)
chain: CAPAIASLMAAGNASASA
- furin cleavage Z-score (7.5 min): -0.244 (inactive)
- furin cleavage Z-score (15 min): 1.04
- furin cleavage Z-score (30 min): 0.347 (inactive)

B18: HC2307 (peptide)
chain: CAFVPCHRPSAGNASASA
- furin cleavage Z-score (7.5 min): -1.81 (inactive)
- furin cleavage Z-score (15 min): 0.496 (inactive)
- furin cleavage Z-score (30 min): 0.113 (inactive)

B19: HC1236 (peptide)
chain: CALHEYPVGSAGNASASA
- furin cleavage Z-score (7.5 min): -0.438 (inactive)
- furin cleavage Z-score (15 min): -0.864 (inactive)
- furin cleavage Z-score (30 min): -0.00108 (inactive)

B20: EK3 (peptide)
chain: CAEERARAKWAGNASASA
- furin cleavage Z-score (7.5 min): 0.379 (inactive)
- furin cleavage Z-score (15 min): 1.71
- furin cleavage Z-score (30 min): -0.287 (inactive)

B21: HC136 (peptide)
chain: CAEVVTSTWVAGNASASA
- furin cleavage Z-score (7.5 min): 0.215 (inactive)
- furin cleavage Z-score (15 min): -1.42 (inactive)
- furin cleavage Z-score (30 min): -0.55 (inactive)

B22: HC92 (peptide)
chain: CAVVCDSMSYAGNASASA
- furin cleavage Z-score (7.5 min): -1.45 (inactive)
- furin cleavage Z-score (15 min): 0.971 (inactive)
- furin cleavage Z-score (30 min): -0.149 (inactive)

B23: FS-1804 (peptide)
chain: CARVSRFVTWAGNASASA
- furin cleavage Z-score (7.5 min): 0.465 (inactive)
- furin cleavage Z-score (15 min): 2.02
- furin cleavage Z-score (30 min): 2.57

B24: HC1242 (peptide)
chain: CAEPEPDVAVAGNASASA
- furin cleavage Z-score (7.5 min): -1.24 (inactive)
- furin cleavage Z-score (15 min): -1.89 (inactive)
- furin cleavage Z-score (30 min): 0.391 (inactive)

B25: HC500 (peptide)
chain: CAFTTLPALSAGNASASA
- furin cleavage Z-score (7.5 min): 1.12
- furin cleavage Z-score (15 min): -0.632 (inactive)
- furin cleavage Z-score (30 min): 1.28

B26: FS-3113 (peptide)
chain: CARVARDVAVAGNASASA
- furin cleavage Z-score (7.5 min): 9.5 (active)
- furin cleavage Z-score (15 min): 11.7 (active)
- furin cleavage Z-score (30 min): 9.58 (active)

B27: FS-2670 (peptide)
chain: CARFYRPVAVAGNASASA
- furin cleavage Z-score (7.5 min): -2.66 (inactive)
- furin cleavage Z-score (15 min): -1.03 (inactive)
- furin cleavage Z-score (30 min): -2.39 (inactive)

B28: FS-1798 (peptide)
chain: CARVARFVTHAGNASASA
- furin cleavage Z-score (7.5 min): 0.861 (inactive)
- furin cleavage Z-score (15 min): 1.96
- furin cleavage Z-score (30 min): 4.55 (active)

B29: HC1426 (peptide)
chain: CAHARKAVTHAGNASASA
- furin cleavage Z-score (7.5 min): -1.35 (inactive)
- furin cleavage Z-score (15 min): -0.868 (inactive)
- furin cleavage Z-score (30 min): 0.178 (inactive)

B30: FS-1797 (peptide)
chain: CARVARAMSIAGNASASA
- furin cleavage Z-score (7.5 min): -0.644 (inactive)
- furin cleavage Z-score (15 min): 0.561 (inactive)
- furin cleavage Z-score (30 min): 2.57

B31: FS-2529 (peptide)
chain: CARVARFATSAGNASASA
- furin cleavage Z-score (7.5 min): 2.89
- furin cleavage Z-score (15 min): 4.14 (active)
- furin cleavage Z-score (30 min): 5.25 (active)
